The values that follow come from article PMC5540273 (PLoS ONE, 2017).

One test concerns T1, VEGFR2.
T1 construct: gene KDR

The test system of another test is T2, YANK1.
T2 construct: gene STK32A

Another test has as its system T3, YANK3.
T3 construct: gene STK32C

Another test deals with T4, YSK1.
T4 construct: gene STK25
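Also: kd values determined as follow-up on hits from a single-replicate KINOMEscan panel screen.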

`Cn1ccc2ncnc(Oc3ccc(NC(=O)Nc4ccccc4)cc3)c21` had a Kd with VEGFR2 of 0.045 µM. In other words, the double-digit nanomolar range.
Regarding `CCn1c(-c2cccnc2O)nc2cnccc21` [SB-736715], the dissociation constant Kd in the test on WEE2 is over 10 µM.
For the molecule `Cc1ccc(-c2cc(-c3c[nH]nc3-c3ccccn3)ccn2)cc1` [GW684088], the Kd in the test on WNK4 is over 10 µM.
In turn, `Cn1cncc1-c1ccc2ncnc(Nc3ccc(OCc4ccccc4)cc3)c2c1` [GW320571] had a Kd in the test with YANK1 of over 10 µM.
The same measure, in the same setting: the result for `Nc1ncnc2[nH]c(-c3ccccc3)nc12` [AH5015] reads over 10 µM.
`CCCc1ccc(S(=O)(=O)NC2CCN(c3ccnc(Nc4ccc(F)cc4)n3)C2)cc1` (stereo not drawn) [GSK1379715]: the Kd with YANK3 and with YSK1 was over 10 µM in each case.
`CS(=O)(=O)c1ccc(-c2nc3n(c2-c2ccncc2)CCC3)cc1` [SKF-105942]: in the test on YANK3, the Kd was over 10 µM.
`CCn1c(-c2ccccn2)nc2cnccc21` [SB-736398]: the Kd with YSK1 was over 10 µM.
